Data taken from PubChem BioAssay AID1159580 (chemical genetic matrix, 2015).
Out of some 5,500 compounds screened, about 2,000 (36%) were called active. Roughly 18% stayed inconclusive and do not appear here. Cut-off read from the data, not from the text of the source: active = normalized growth mostly below about 0.91 (no sharp cut-off); inconclusive = no clear call, values can overlap the other calls; inactive = mostly above about 0.92. The list shows a part of the results.

Assay: chemical genetic growth profiling, strain panel (AID 1159580);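 note: tested at 20 µM; growth read once vehicle control cultures reached saturation at 30 °C; 1 = growth at the plate median or of vehicle wells; lower values mean less growth of the strain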
Details: growth OD

Measured: normalized growth

CC1(C)S[C@@H]2[C@H](NC(=O)[C@H](NC(=O)N3CCNC3=O)c3ccccc3)C(=O)N2C1C(=O)O (stereo partly drawn)
inactive: S. cerevisiae deletion strains, locus YJR075W, strain HOC1, active compounds read low 1.01 | S. cerevisiae deletion strains, locus YKL009W, strain mrt4, active compounds read low 0.967 | S. cerevisiae deletion strains, locus YKL068W, active compounds read low 0.979 | S. cerevisiae deletion strains, locus YKL085W, strain MDH1 (second series), active compounds read low 0.998 | S. cerevisiae deletion strains, locus YKL085W, strain MDH1, active compounds read low 0.998 | S. cerevisiae deletion strains, locus YKL160W, strain elf1, active compounds read low 0.957 | S. cerevisiae deletion strains, locus YKL190W, strain CNB1, active compounds read low 0.995 | S. cerevisiae deletion strains, locus YKR001C, strain vps1, active compounds read low 1 | S. cerevisiae deletion strains, locus YKR026C, strain gcn3, active compounds read low 0.999 | S. cerevisiae deletion strains, locus YKR091W, strain srl3, active compounds read low 0.974 | S. cerevisiae deletion strains, locus YLL001W, strain dnm1, active compounds read low 0.957 | S. cerevisiae deletion strains, locus YLL026W, active compounds read low 0.984 | S. cerevisiae deletion strains, locus YLL041C, strain sdh2, active compounds read low 0.983 | S. cerevisiae deletion strains, locus YLR027C, strain aat2, active compounds read low 0.976 | S. cerevisiae deletion strains, locus YLR039C, strain RIC1, active compounds read low 1 | S. cerevisiae deletion strains, locus YLR058C, strain SHM2, active compounds read low 0.989 | S. cerevisiae deletion strains, locus YLR102C, strain apc9, active compounds read low 0.992 | S. cerevisiae deletion strains, locus YLR113W, strain HOG1, active compounds read low 0.956 | S. cerevisiae deletion strains, locus YLR221C, strain rsa3, active compounds read low 0.964 | S. cerevisiae deletion strains, locus YLR258W, strain gsy2, active compounds read low 0.988 | S. cerevisiae deletion strains, locus YLR262C, strain YPT6 (second series), active compounds read low 0.958 | S. cerevisiae deletion strains, locus YLR262C, strain YPT6, active compounds read low 0.98 | S. cerevisiae deletion strains, locus YLR268W, strain sec22, active compounds read low 0.993 | S. cerevisiae deletion strains, locus YLR320W, strain mms22, active compounds read low 0.956 | S. cerevisiae deletion strains, locus YLR330W, strain CHS5, active compounds read low 0.997 | S. cerevisiae deletion strains, locus YLR342W, strain FKS1 (second series), active compounds read low 1.01 | S. cerevisiae deletion strains, locus YLR342W, strain FKS1, active compounds read low 0.993 | S. cerevisiae deletion strains, locus YLR357W, strain rsc2, active compounds read low 0.977 | S. cerevisiae deletion strains, locus YLR370C, strain arc18, active compounds read low 0.98 | S. cerevisiae deletion strains, locus YLR371W, strain rom2, active compounds read low 0.997 | S. cerevisiae deletion strains, locus YLR384C, strain iki3, active compounds read low 0.976 | S. cerevisiae deletion strains, locus YLR418C, strain cdc73, active compounds read low 0.995 | S. cerevisiae deletion strains, locus YML016C, strain PPZ1, active compounds read low 1 | S. cerevisiae deletion strains, locus YML032C, strain rad52, active compounds read low 1.01 | S. cerevisiae deletion strains, locus YML120C, strain ndi1, active compounds read low 0.959 | S. cerevisiae deletion strains, locus YML124C, strain tub3, active compounds read low 0.996 | S. cerevisiae deletion strains, locus YMR058W, strain fet3, active compounds read low 0.973 | S. cerevisiae deletion strains, locus YMR078C, strain ctf18, active compounds read low 0.98 | S. cerevisiae deletion strains, locus YMR125W, strain sto1, active compounds read low 1 | S. cerevisiae deletion strains, locus YMR129W, active compounds read low 0.991 | S. cerevisiae deletion strains, locus YMR205C, strain PFK2, active compounds read low 0.954 | S. cerevisiae deletion strains, locus YMR223W, strain ubp8, active compounds read low 0.962 | S. cerevisiae deletion strains, locus YMR231W, strain pep5, active compounds read low 0.985 | S. cerevisiae deletion strains, locus YMR307W, strain GAS1, active compounds read low 1.08 | S. cerevisiae deletion strains, locus YNL067W, strain RPL9B, active compounds read low 1.02 | S. cerevisiae deletion strains, locus YNL071W, strain lat1, active compounds read low 0.989 | S. cerevisiae deletion strains, locus YNL128W, strain TEP1, active compounds read low 0.991 | S. cerevisiae deletion strains, locus YNL183C, strain NPR1, active compounds read low 0.942 | S. cerevisiae deletion strains, locus YNL209W, strain ssb2, active compounds read low 0.989 | S. cerevisiae deletion strains, locus YNL233W, strain BNI4, active compounds read low 1.04 | S. cerevisiae deletion strains, locus YNL248C, strain rpa49, active compounds read low 0.993 | S. cerevisiae deletion strains, locus YNL250W, strain rad50, active compounds read low 0.975 | S. cerevisiae deletion strains, locus YNL271C, strain bni1, active compounds read low 1 | S. cerevisiae deletion strains, locus YNL298W, strain CLA4, active compounds read low 0.978 | S. cerevisiae deletion strains, locus YNL307C, strain MCK1, active compounds read low 0.994 | S. cerevisiae deletion strains, locus YNL322C, strain KRE1 (second series), active compounds read low 0.983 | S. cerevisiae deletion strains, locus YNL322C, strain KRE1, active compounds read low 0.993 | S. cerevisiae deletion strains, locus YNR049C, strain mso1, active compounds read low 0.975 | S. cerevisiae deletion strains, locus YNR052C, strain pop2, active compounds read low 0.986 | S. cerevisiae deletion strains, locus YOL006C, strain TOP1, active compounds read low 1.04 | S. cerevisiae deletion strains, locus YOL012C, strain htz1 1.4 | S. cerevisiae deletion strains, locus YOL147C, strain pex11, active compounds read low 0.985 | S. cerevisiae deletion strains, locus YOR001W, strain rrp6, active compounds read low 0.981 | S. cerevisiae deletion strains, locus YOR061W, strain CKA2, active compounds read low 1 | S. cerevisiae deletion strains, locus YOR069W, strain VPS5, active compounds read low 0.988 | S. cerevisiae deletion strains, locus YOR070C, strain gyp1, active compounds read low 0.992 | S. cerevisiae deletion strains, locus YOR080W, strain dia2, active compounds read low 0.969 | S. cerevisiae deletion strains, locus YOR083W, strain WHI5, active compounds read low 0.957 | S. cerevisiae deletion strains, locus YOR106W, strain vam3, active compounds read low 0.951 | S. cerevisiae deletion strains, locus YOR136W, strain idh2, active compounds read low 0.996 | S. cerevisiae deletion strains, locus YOR144C, strain elg1, active compounds read low 1.01 | S. cerevisiae deletion strains, locus YOR184W, strain ser1, active compounds read low 0.991 | S. cerevisiae deletion strains, locus YOR231W, strain MKK1, active compounds read low 0.975 | S. cerevisiae deletion strains, locus YOR265W, strain rbl2, active compounds read low 0.983 | S. cerevisiae deletion strains, locus YOR270C, strain vph1, active compounds read low 0.968 | S. cerevisiae deletion strains, locus YOR290C, strain snf2, active compounds read low 0.936 | S. cerevisiae deletion strains, locus YOR316C, strain cot1, active compounds read low 0.99 | S. cerevisiae deletion strains, locus YPL051W, strain arl3, active compounds read low 0.99 | S. cerevisiae deletion strains, locus YPL078C, strain atp4, active compounds read low 0.974 | S. cerevisiae deletion strains, locus YPL106C, strain sse1, active compounds read low 0.944 | S. cerevisiae deletion strains, locus YPL240C, strain hsp82, active compounds read low 0.985 | S. cerevisiae deletion strains, locus YPL256C, strain CLN2, active compounds read low 0.955 | S. cerevisiae deletion strains, locus YPR119W, strain clb2, active compounds read low 0.997 | S. cerevisiae deletion strains, locus YPR141C, strain kar3, active compounds read low 0.989 | S. cerevisiae deletion strains, locus YPR163C, strain tif3, active compounds read low 0.975 | S. cerevisiae deletion strains, locus YPR167C, strain met16, active compounds read low 0.985 | S. cerevisiae deletion strains, strain wtn01, active compounds read low 1 | S. cerevisiae strains, strain wild type, active compounds read low 1
